Bioassay records from PubChem.
Vaccinia Venus = inhibitors of vaccinia virus (Venus reporter); Vaccinia virus Venus reporter expression, fluorescence; hit rate 0.46% among 330,000; AID 720580; Potency, µM (titrated, usually from 36.5 µM), without a hit: at the highest dose activity change, negative = inhibition, most hits filed as inhibitors; calls by dose curve; tested in A549 cells; also: potency is read from the fitted curve at half-maximal effect; nearly all actives have a fitted effect of over 30% in size
Vaccinia mCherry = vaccinia inhibition (mCherry reporter); Vaccinia virus mCherry reporter infection, fluorescence; Potency, µM (top dose mostly 36.5 µM), without a hit: at the top dose activity change, negative = inhibition, usual class: inhibitors; hit rate 0.63% among 310,000; AID 720579; calls by dose curve; tested in A549 cells; also: potency is read from the fitted curve at half-maximal effect; nearly all actives have a fitted effect of over 35% in size
FMDV inh = antivirals against foot and mouth disease virus; FMDV antiviral cell-based qHTS; Potency, µM (doses to about 57.9 µM), without a hit: at the highest dose activity change, negative = inhibition, hits mostly inhibitors; hit rate 1.2% among 410,000; calls by dose curve; tested in HEK293T cells; also: read-out not given here; potency is read from the fitted curve at half-maximal effect; nearly all actives have a fitted effect of over 45% in size
HCMV inh = human cytomegalovirus inhibition; activity change, negative = inhibition, % at 57.5 µM; HFF cells, HCMV-luciferase reporter, 72 h; stronger effect = lower value; hit rate 4.5% among 410,000; in the data active = activity change below about -60%; inconclusive = no clear call, values can overlap the other calls; inactive = above about -39%
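Two compound doses tested in HFFs infected with HCMV-luciferase, MOI 1 PFU/cell, 72 h at 37C. Lysate luminescence read with OneGlo; data normalized against buffer-only and 10uM Salinomycin inhibitor controls.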
HCV inhibitor = HCV inhibition | hit rate 3.4% among 340,000 | AID 651820 | Potency, µM (top dose mostly 41.8 µM), inactives show at the top dose activity change, negative = inhibition, most hits filed as inhibitors | Huh7.5.1 HCVcc-Cre infection, luciferase reporter, 44 h; active = well fitted inhibition curve with a large enough effect; inconclusive = small, poorly fitted or top-dose-only effect, or another doubt; inactive = no such curve, though single readings can be large or run the other way; also: potency is read from the fitted curve at half-maximal effect
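Reporter virus HCVcc-Cre (~0.5 moi) infects cells exposed to compound; seeding density 1,000 cells/well with 4 h settling beforehand. Luminescence, 15 sec read, taken 44 h post-infection following a 15 min RT substrate incubation.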
* marks the source's active call; other numbers are inactive results; i = inactive; u = inconclusive; x = no result shown; ! = not confirmed by another sample; [ ] = remark or other dose. Most compounds without a hit are left out; they make up all but 7.3% or so of the library. % is scaled to controls: 0 for no effect and ±100 for the full control effect.

SMILES | Vaccinia Venus | Vaccinia mCherry | FMDV inh | HCMV inh | HCV inhibitor
CCOC(=O)/C=C/[C@H](C)NC(=O)C(F)(F)F | x | x | x | -15.3 | x
CC1=CC(=C2C(=O)c3ccccc3C2=O)C=C(C)O1 | -17.5% | -13.8% | 30.3% | 85.2 | -12.8%
CCCCn1nc2cc(C(=O)NC3CCCc4ccccc43)ccc2c1OCC (configuration not stated) | -25.2% | u | 28.6% | u | 1.78µM*
Cc1ccc(-c2csc3nc[nH]c(=S)c23)cc1 | -27.1% | -9.6% | -28.5% | u | -17.9%
N[C@H](C(=O)O)C1C(C(=O)O)C1C(=O)O (some centres not stated) | -13.7% | -11.1% | -4.2% | x | x
C=C1C(=O)O[C@H]2C[C@@H](C)[C@@H]3C=CC(=O)[C@@]3(C)C[C@H]12 | u | u | 25.1µM* | -99.1* | -51.4%
Cc1nnc(Nc2ccc(O)cc2)[nH]c1=O | -4.2% | -13.0% | 10.1% | -20.2 | 14.1µM*
Cc1ccc(Cl)cc1N1CCN(C(=O)c2cccn2-c2nnc(N3CCCC3)s2)CC1 | -15.6% | -14.3% | u | u | x
CCc1nc(C)cn1S(=O)(=O)c1ccc([N+](=O)[O-])cc1 | -3.9% | -15.3% | -14.5% | -14.5 | u
Cc1ccc(NC(=O)Cc2cc(C(=O)O)c3ccccc3n2)c(C)c1 | x | x | u | u | 12.6µM*
CCOc1ccc(Cc2nnc(SCC(=O)c3ccc(OC)cc3)o2)cc1 | -25.6% | u | u | 0.5 | 8.91µM*
CCc1nc2cc(C(=O)N(C)C3CCOC3)cc(NC(=O)c3ccccc3OC)c2n1C (configuration not stated) | -15.9% | -19.3% | 2.3% | x | x
O=C1CCC[C@H]2[C@@H](Cc3ccccc3)[C@@H](NS(=O)(=O)c3ccc(F)cc3)CC[C@]23CCCN13 | x | x | x | -28.2 | x
NNC(=O)c1cc(C2CC2)nc2ccc(Br)cc12 | -17.3% | -28.9% | -15.4% | u | u
COc1ccc2c(c1)[C@@H](NCc1nccs1)[C@H](C)[C@@H](c1ccccc1)N2C(=O)NC(C)C | x | x | x | -8.8 | x
CCC(=O)NC(C)c1cc(Cl)c2cccnc2c1O (configuration not stated) | x | x | 0.0% | -97.3* | x
CCCCC[C@@H](/C=C/C1C(=O)C=C[C@H]1C/C=C\CCCC(=O)O)OC(C)=O (some centres not stated) | 13.7% | u | 35.5µM* | 112.2 | -5.9%[8.37 µM]
CCOc1ccccc1-c1nc(CN2CCN(C(=O)c3ccco3)CC2)c(C)o1 | x | x | -8.7% | -7.1 | -18.3%
COc1cc(C(=O)c2ccc3c(c2)OCO3)cc(OC)c1OC | -15.3% | u | -5.8% | -83.4* | -10.9%
COc1c2occc2c(OC(C)=O)c2c(=O)cc(C)oc12 | -13.3% | -1.9% | -22.3% | -66.7* | -28.0%
CCc1nn(Cc2c(C)cc(C)cc2C)c(=O)c2cc3cc(C)ccc3n12 | 8.2% | 0.9% | -4.0% | 1.3 | x
COc1ccc(Cn2c(C(=O)O)c(CNCCc3ccccc3Cl)c3ccc(C)cc32)cc1 | u | u | -53.8% | -104.7* | x
O=C(NCc1nnc(SCC(=O)N2CCCCC2)o1)c1ccc(F)cc1 | -5.9% | -12.5% | 0.7% | -84.9* | 7.9%
C=C1C=C(C(F)F)n2ncc(C(=O)NCc3ccc(OC)cc3)c2N1 | -11.1% | 0.6% | x | x | x
CCCCCc1cc(=O)oc2c(C(CCN3CCCCC3)c3cc(OC)c(OC)c(OC)c3)c(OC)cc(OC)c12 (configuration not stated) | 15.8µM* | u | u | -11.5 | u
SMILES | Vaccinia Venus | Vaccinia mCherry | FMDV inh | HCMV inh | HCV inhibitor
COCCNC(=O)c1c(N)n(-c2ccccc2)c2nc3ccccc3nc12 | -17.1% | -21.4% | x | -21.5 | u
CCCn1c2ccccc2c2cnn(CC(=O)Nc3ccccc3OC)c(=O)c21 | -16.3% | -19.4% | -16.7% | u | x
Cc1cc(C)cc(C(=O)N2CC(=O)Nc3ccccc32)c1 | u | -18.9% | -7.0% | -80.6* | -22.4%
Cc1nn(-c2ccc(N3CCCC3)nn2)c(C)c1CCC(=O)N1CCN(c2ccccc2)CC1 | -11.4% | -8.4% | -20.7% | u | x
C(=N\Nc1nc(-c2ccccc2)cs1)/c1ccncc1 | 2.1% | -53.3% | 35.7% | 16.0 | -29.9%
Cc1cccc2cc(C#N)c(N3CCN(C)CC3)nc12 | x | x | -1.1% | -30.5 | 10µM*
O=C(NCCc1ccc(Cl)cc1)c1ccc(CS(=O)(=O)Cc2ccccc2F)o1 | -10.3% | -20.9% | 39.8µM* | -37.5 | x
CCOc1cc(CN2CCN(c3cccc(C(F)(F)F)c3)CC2)ccc1O | x | x | -6.4% | -20.9 | -9.7%
COc1ccc(CN2CC[C@H]3C=CC[C@@H](C(=O)NC4CCCCC4)[C@H]3C2=O)cc1OC | -17.7% | i | x | x | x
CC(C)[C@H](N)C(=O)OCCOCn1cnc2c(=O)[nH]c(N)nc21 | -17.5% | i | -11.2% | -6.3 | 0.501µM*!
Cc1ccc(OCc2cc(=O)n3cc(C)sc3n2)c(C)c1 | -4.2% | -6.1% | 20.9% | -100.6* | x
O=C(Nc1ccc2c(c1)CCCN2C(=O)c1cccs1)c1ccccc1 | -10.7% | -6.9% | -14.7% | -35.7 | 31.6µM*
Cc1ccc(-n2c(SCC(=O)N3CC(=O)Nc4ccccc43)nc3ccccc3c2=O)cc1 | u | -13.9% | -29.2% | -68.0* | 4.7%
Cc1csc(SCC(=O)Nc2ccccc2C)n1 | -6.8% | -10.6% | 9.7% | -15.7 | 2.0%
Cc1cccnc1N(C(=O)Nc1cccc(Cl)c1)C1=NCC(C)(C)S1 | -8.6% | -9.8% | 2.1% | -62.2* | 20.9%
O=C(Nc1cc(Sc2ccccn2)cc([N+](=O)[O-])c1)c1cccc(Cl)c1 | u | i | 25.1µM* | u | 8.91µM*
O=c1cnc2cnc(Oc3ccccc3)nc2n1CCc1ccccc1 | x | x | -8.3% | x | x
Cn1cc(CNCc2cn[nH]c2-c2ccc(F)cc2)c(-c2ccc3c(c2)OCCO3)n1 | x | x | -2.2% | -27.9 | 1.9%
COc1ccc(C2CC(=O)N(Cc3ccccc3)c3c2c(C)nn3-c2nc(C)cc(C)n2)c(OC)c1 (configuration not stated) | -7.3% | -6.1% | -15.4% | -16.8 | x
CC(=O)C1=C(O)C2(C)c3c(O)c(C)c(O)c(C(C)=O)c3OC2CC1=O (configuration not stated) | u | u | 10µM* | u | x
CC(C)(C)OC(=O)N1CCC(c2c(C(=O)NC3CCCCC3)cnn2-c2cccc(Cl)c2)CC1 | -10.2% | -6.4% | -11.8% | -4.3 | x
O=c1c2ccccc2nc(SCc2cn3ccsc3n2)n1-c1ccc(F)cc1 | u | x | u | -77.4* | -6.4%
COc1ccc(-c2sc3ccc(OC)cc3c2C#Cc2cncn2C)cc1 | u | u | 31.5% | 20.2 | 2.82µM*
Cc1nc(NCCc2ccccc2)c2oc3ccccc3c2n1 | x | x | u | -80.7* | 10µM*
Cc1ccc(N2C(=O)c3ccc(C(=O)N4CCN(c5ccc(C)c(C)c5)CC4)cc3C2=O)cc1 | 0.3% | i | -16.4% | -70.4* | 19.2%
